# Structures can show the parent of a compound that is named as a salt.
# Tested on: Saccharomyces cerevisiae
# Experiment: fraction of cells in G1 phase (DNA content, flow cytometry); higher = more cells with unreplicated DNA (G1 delay)
# Conditions: temperature: 30 C; YPD; JTY2953 pdr5 snq2 (sensitized); drug added to: cultures diluted from stationary phase; 6-7 h
# Outline: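 S. cerevisiae grown in YPD at 30°C was exposed to library drugs. In one setup, overnight sensitized JTY2953 cultures were diluted 1∶200, given a final 20 µg/ml and fixed after 6–7 h, while other runs dosed dividing JTY2953 with fixation 6 h later or BY4741 with fixation 4.33 h later. Cells were ethanol-fixed, stained with SYTOX Green and analysed by flow cytometry at 10,000 events. The G1 fraction is the area of the Dean-Jett-Fox G1 peak divided by the summed G1 and G2/M areas.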
row,Compound,fraction of cells in G1 phase
1,CCC1=C(C)CN(C(=O)NCCc2ccc(S(=O)(=O)NC(=O)N[C@H]3CC[C@H](C)CC3)cc2)C1=O [Glimepiride] (40.7642 µM),0.481
2,CCOC(=O)OC(C)OC1=C(C(=O)Nc2ccccn2)N(C)S(=O)(=O)c2ccccc21 (configuration not stated) [Ampiroxicam] (44.6957 µM),0.5
3,CC(C)[C@H]1CC[C@H](C(=O)N[C@H](Cc2ccccc2)C(=O)O)CC1 [nateglinide] (63.0056 µM),0.489
4,CC(C)C(=O)Nc1ccc([N+](=O)[O-])c(C(F)(F)F)c1 [Flutamide] (72.4068 µM),0.526
5,N=C(N)NC(=O)Cc1c(Cl)cccc1Cl [Guanfacine HCl] (70.7818 µM),0.495
6,C[N+](C)(C)CCOC(N)=O [Carbamylcholine Cl] (135.871 µM),0.506
7,COc1ccc(Cl)cc1C(=O)NCCc1ccc(S(=O)(=O)NC(=O)NC2CCCCC2)cc1 [Glyburide] (40.4847 µM),0.531
